Data from the supplement of paper PMC13380429.

System: Vero E6 infected with SARS-CoV-2
Assay: inhibition of SARS-CoV-2 cytopathic effect; higher = more antiviral protection, active = above 15
Settings: 48 h

Measured: inhibition of SARS-CoV-2 cytopathic effect

CCc1cccc2c3c([nH]c12)C(CC)(CC(=O)O)OCC3 (stereo not given) [etodolac]
inactive: 1 nM -3.24% | 8.33 nM -2.14% | 100 nM -2.22% | 833.33 nM -1.67% | 10000 nM -0.69%

CC(C)=CCC[C@]1(C)C=Cc2c(O)c3c(c(CC=C(C)C)c2O1)O[C@]12C(=C[C@@H]4C[C@H]1C(C)(C)O[C@@]2(C/C=C(/C)C(=O)O)C4=O)C3=O [gambogic-acid]
inactive: 1 nM 2.13% | 8.33 nM -0.37% | 100 nM 0.38% | 833.33 nM 4.87% | 10000 nM -14.3%

Cn1c(-c2ccccc2)nnc1S(C)(=O)=O
inactive: 1 nM 2.45% | 8.33 nM -0.41% | 100 nM 0.33% | 833.33 nM -0.57% | 10000 nM 2.92%

CCOC(=O)[C@H](CCc1ccccc1)N[C@@H](C)C(=O)N(CC(=O)O)C1Cc2ccccc2C1 [delapril]
inactive: 1 nM -1.82% | 8.33 nM 0.71% | 100 nM 2.57% | 833.33 nM 2.28% | 10000 nM -1.55%

O=C(O)[C@H](Cc1ccccc1)NCc1ccc(Cl)cc1
inactive: 1 nM 0.28% | 8.33 nM -1.27% | 100 nM -0.99% | 833.33 nM 1.08% | 10000 nM 0.65%

Cc1c(NC(=O)OC[C@@H]2COCCN2)cn2ncnc(Nc3ccc4c(cnn4Cc4cccc(F)c4)c3)c12
inactive: 1 nM 0.31% | 8.33 nM -2.14% | 100 nM -2.74% | 833.33 nM -8.47% | 10000 nM -10.8%

CCCCCCCCCCC(O)C1C=CC2C(=O)N(c3ccccc3)C(=O)C2N1Nc1ccc([N+](=O)[O-])cc1 (stereo not given)
inactive: 1 nM 0.91% | 8.33 nM 0.89% | 100 nM 1.56% | 833.33 nM 4.49% | 10000 nM 8.83%

CC(C)(C)C(=O)OCC(=O)[C@H]1CC[C@H]2[C@@H]3CCC4=CC(=O)CC[C@]4(C)[C@H]3CC[C@]12C [desoxycorticosterone-pivalate]
inactive: 1 nM -1.6% | 8.33 nM 0.71% | 100 nM -0.4% | 833.33 nM -0.12% | 10000 nM 0.98%

COc1ccc(CC(C)NCC(O)c2ccc(O)c(NC=O)c2)cc1 (stereo not given) [formoterol]
inactive: 1 nM 0.12% | 8.33 nM 2.33% | 100 nM 1.69% | 833.33 nM 0.54% | 10000 nM 10.8%

Cc1csc2c(N[C@@H](C)CN3CCN(S(=O)(=O)c4ccc(Cl)c(Cl)c4)CC3)ncnc12 [LPA2-antagonist-1]
inactive: 1 nM -0.43% | 8.33 nM -0.37% | 100 nM 1.73% | 833.33 nM 1.34% | 10000 nM 5.53%

CN(C)Cc1c(C(=O)NCCOc2ccc(C(=O)NO)cc2)oc2ccccc12
inactive: 1 nM -1.08% | 8.33 nM 3.14% | 100 nM -1.35% | 833.33 nM -15.5% | 10000 nM -26.9%

Cc1c(C)c2c(c(C)c1O)CCC(C)(C)O2
inactive: 1 nM 0.77% | 8.33 nM -0.34% | 100 nM 2.33% | 833.33 nM 4.37% | 10000 nM -5.56%

O=C(O)COCCN1CCN(C(c2ccccc2)c2ccc(Cl)cc2)CC1 (stereo not given) [cetirizine]
inactive: 1 nM -1.03% | 8.33 nM 1.14% | 100 nM -0.08% | 833.33 nM 0.99% | 10000 nM -2.71%

CCN(CC)CC(=O)Nc1c(C)cccc1C [lidocaine]
inactive: 1 nM 0.85% | 8.33 nM 1.24% | 100 nM 0.45% | 833.33 nM 1.31% | 10000 nM -0.93%

CN1C(=O)N(c2cc(Cl)cc(Cl)c2)C(=O)[C@@]1(C)Cc1ccc(Br)cc1
inactive: 1 nM -0.07% | 8.33 nM -0.29% | 100 nM -0.15% | 833.33 nM -1.61% | 10000 nM -5.8%

CCCCc1nc(C)c(CC(=S)N(C)C)c(=O)n1Cc1ccc(-c2ccccc2-c2nnn[nH]2)cc1 [fimasartan]
inactive: 1 nM 0.68% | 8.33 nM -0.83% | 100 nM -1.61% | 833.33 nM 1.46% | 10000 nM -0.45%

C#C[C@]1(O)CC[C@H]2[C@@H]3CCC4=CC(=O)CC[C@@H]4[C@H]3C(=C)C[C@@]21CC [etonogestrel]
inactive: 1 nM -0.26% | 8.33 nM -1.3% | 100 nM -4.31% | 833.33 nM -3.15% | 10000 nM -3.98%

Clc1ccc(C(c2ccc(Cl)cc2)C(Cl)(Cl)Cl)cc1
inactive: 1 nM 1.71% | 8.33 nM 4.86% | 100 nM 0.57% | 833.33 nM -1.73% | 10000 nM -1.33%
